M1 antag: blocks human M1 muscarinic receptor; AID 588852; P11229; CHO-K1 hM1, Fluo-8 calcium fluorescence, ACh EC80 antagonist; 360,000 compounds, 1.3% hits; inhibition, % at 3 µM;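 active means percent inhibition above its own plate's cutoff, namely the mean of that plate's compound wells plus 3 SD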;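 further: peak over basal fluorescence ratio during 140 s after agonist addition; 0% = ACh EC80 plus DMSO and 100% = DMSO alone without agonist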
Target sequence (P11229 whole entry, looked up): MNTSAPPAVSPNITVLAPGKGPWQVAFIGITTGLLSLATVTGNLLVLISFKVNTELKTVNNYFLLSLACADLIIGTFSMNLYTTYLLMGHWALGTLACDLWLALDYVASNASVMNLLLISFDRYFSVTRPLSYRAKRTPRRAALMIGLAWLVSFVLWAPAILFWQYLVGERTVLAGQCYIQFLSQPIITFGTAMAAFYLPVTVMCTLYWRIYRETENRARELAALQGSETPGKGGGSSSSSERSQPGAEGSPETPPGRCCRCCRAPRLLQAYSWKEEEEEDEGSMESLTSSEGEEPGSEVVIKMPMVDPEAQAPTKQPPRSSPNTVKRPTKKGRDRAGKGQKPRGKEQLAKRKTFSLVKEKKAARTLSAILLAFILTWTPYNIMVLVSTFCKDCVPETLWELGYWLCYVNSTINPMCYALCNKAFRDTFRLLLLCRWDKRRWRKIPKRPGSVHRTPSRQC
CHO-K1 Ca antag: nonselective inhibitor or artifact in parental CHO-K1 cells | ATP-induced calcium, Fluo-8 fluorescence | inhibition, % at 3 µM | 360,000 compounds, 0.6% hits;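 active means inhibition above a per-plate cutoff, the plate's mean sample inhibition plus 3 SD, cut at about 24% in these data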;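 further: 0% = DMSO plus EC80 ATP and 100% = DMSO alone without ATP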
CHO-K1 Ca PAM: counter-screen for M1 PAMs: effect in parental CHO-K1 cells; ATP EC20, Fluo-8 calcium fluorescence; 0% at ATP EC20, 100% at ATP max; activation, % at 3 µM; 360,000 compounds, 0.02% hits;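 active means activation above the run cutoff, the mean activation of all test compounds plus 3 SD, cut at about 40% in these data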;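 further: peak over basal fluorescence ratio in a 140 s read after ATP addition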
CHRM1 PAM: human CHRM1 positive allosteric modulation. P11229. CHO-K1 hM1, Fluo-8 calcium fluorescence, ACh EC20; 0% = ACh EC20, 100% = maximal ACh. activation, % at 3 µM. 360,000 compounds, 0.088% hits; in the data active means activation above about 19%, passing the limit was not always enough
M1 ag parental: nonselective activator or artifact in parental CHO-K1 cells | Fluo-8 calcium fluorescence; scaled to maximal ATP response, vehicle zero | activation, % at 3 µM | 360,000 compounds, 0.48% hits | AID 602248; in the data active means activation above about 15%;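 further: untransfected CHO-K1 host cells lacking M1 receptor as counterscreen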
CHRM1 agonist: human M1 muscarinic receptor agonism. P11229. CHO-K1 hM1, Fluo-8 calcium fluorescence, agonist mode; 0% DMSO, 100% acetylcholine EC100. activation, % at 3 µM. 360,000 compounds, 0.33% hits. AID 588814;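 active means activation above the run's mean compound activation plus 3 SD, cut at about 16% in these data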;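 further: peak over basal fluorescence ratio within a 140 s kinetic read after compound addition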
* hit, by the source's call. This is a sample that favours compounds with a hit; in the whole collection about 2.3% have one here.

`Nc1nc(Nc2ccccc2F)sc1C(=O)c1ccccc1` gave M1 antag -3, CHO-K1 Ca antag -21, CHO-K1 Ca PAM 13, CHRM1 PAM 11, M1 ag parental 10 and CHRM1 agonist 17*.
For CCOc1ccc(CCNC(=O)COC(=O)c2cccc(N(C)C)c2)cc1OCC the results were M1 antag -18, CHO-K1 Ca antag -4, CHO-K1 Ca PAM 8, CHRM1 PAM 13, M1 ag parental 0 and CHRM1 agonist -2.
Screening O=C(OCC#CCSc1nnc(-c2cccc3ccccc23)o1)c1cccc2[nH]ccc12 returned M1 antag 2, CHO-K1 Ca antag -5, CHO-K1 Ca PAM 3, CHRM1 PAM -1, M1 ag parental 1 and CHRM1 agonist -1.
Screening Cc1ccc(S(=O)(=O)N2CCC(C(=O)NCCCN3CCCC3=O)CC2)cc1C returned M1 antag -16, CHO-K1 Ca antag -4, CHO-K1 Ca PAM 12, CHRM1 PAM 17, M1 ag parental 1 and CHRM1 agonist -2.
Screening O=C(Nc1cccc(-c2cnc3ccccc3n2)c1)c1cccc(NC(=O)c2ccco2)c1 returned M1 antag 35*, CHO-K1 Ca antag 31*, CHO-K1 Ca PAM 8, CHRM1 PAM -15, M1 ag parental 4 and CHRM1 agonist 2.
NCCC(=O)N1c2ccccc2Sc2ccc(Cl)cc21 was read as M1 antag 91*, CHO-K1 Ca antag 5, CHO-K1 Ca PAM 10, CHRM1 PAM -30, M1 ag parental 1 and CHRM1 agonist -8.
For COc1ccc(CCNC(=O)c2ccc(CS(=O)Cc3ccc(Cl)cc3)o2)cc1OC (stereo not given) the results were M1 antag -2, CHO-K1 Ca antag -6, CHO-K1 Ca PAM 1, CHRM1 PAM -3, M1 ag parental 6 and CHRM1 agonist 0.
Screening COc1ccc(C2c3c(-c4ccccc4O)n[nH]c3C(=O)N2Cc2ccco2)cc1OC (stereo not given) returned M1 antag -9, CHO-K1 Ca antag -9, CHO-K1 Ca PAM 15, CHRM1 PAM 1, M1 ag parental 1 and CHRM1 agonist -4.
For CC(=O)c1ccccc1OCCCN1CCCCC1 the results were M1 antag 38*, CHO-K1 Ca antag -9, CHO-K1 Ca PAM 4, CHRM1 PAM -19, M1 ag parental 0 and CHRM1 agonist -5.
COc1cccc(C(=O)C2CCCN(CC3=Cc4cc(OC)ccc4OC3)C2)c1 (stereo not given) was read as M1 antag 42*, CHO-K1 Ca antag -8, CHO-K1 Ca PAM 5, CHRM1 PAM -30, M1 ag parental 1 and CHRM1 agonist -10.
For COc1ccccc1CNc1ncc(-c2ccc(F)cc2)n1C the results were M1 antag 45*, CHO-K1 Ca antag 9, CHO-K1 Ca PAM -25, CHRM1 PAM -26, M1 ag parental 0 and CHRM1 agonist -11.
For COc1ccc(NC(=O)CN2CCN(c3c(C)cc(C)cc3C)CC2)cc1 the results were M1 antag -4, CHO-K1 Ca antag -21, CHO-K1 Ca PAM 12, CHRM1 PAM 5, M1 ag parental 1 and CHRM1 agonist -6.
Screening COc1ccc(CCn2c(C(C)C)nc3c(c(=O)c4ccccc4n3C)c2=O)cc1 returned M1 antag 39*, CHO-K1 Ca antag 17, CHO-K1 Ca PAM -10, CHRM1 PAM -31, M1 ag parental 2 and CHRM1 agonist -10.
CC(C)N(Cc1nnc(-c2ccccc2Cl)o1)C(=O)COc1cccc(Cl)c1 was read as M1 antag -5, CHO-K1 Ca antag -8, CHO-K1 Ca PAM 21, CHRM1 PAM 2, M1 ag parental 3 and CHRM1 agonist -2.
For COC(=O)c1ccc(C23CC4(C2)[C@H](CN(C)[C@@H]4c2ccccc2)C3c2ccc(C(F)(F)F)cc2)cc1 (stereo not given in full) the results were M1 antag 8, CHO-K1 Ca antag 2, CHO-K1 Ca PAM -10, CHRM1 PAM -4, M1 ag parental 4 and CHRM1 agonist -8.
`O=C(COC(=O)/C=C/c1ccc(Cl)c(Cl)c1)NC1CCS(=O)(=O)C1` (stereo not given) gave M1 antag 15, CHO-K1 Ca antag 14, CHO-K1 Ca PAM -2, CHRM1 PAM -5, M1 ag parental 16* and CHRM1 agonist 1.
`Cc1cccc(C)c1NC(=O)c1cc(S(=O)(=O)N2CCc3ccccc32)cn1C` gave M1 antag -1, CHO-K1 Ca antag 2, CHO-K1 Ca PAM 0, CHRM1 PAM -4, M1 ag parental 1 and CHRM1 agonist -5.

Source: PubChem BioAssay (The Scripps Research Institute Molecular Screening Center)
